Reference: PMC7862700, “An all-to-all approach to the identification of sequence-specific readers for epigenetic DNA modifications on cytosine”

How the values were obtained:
Assay in all cases: DAPPL (digital affinity profiling via proximity ligation, sequencing); 10 mM Tris-HCl pH 7.5, 50 mM NaCl, 1 mM DTT, 4% glycerol, room temperature, 30 min; GST-TFs on glutathione beads, 16-mer random dsDNA library, 0.1% formaldehyde crosslink after washing; high values mean tight binding
Conditions in all cases: protein: recombinant; tags: N-terminal GST; dsDNA, one strand shown
ERF = target: T1, ERF (Homo sapiens, UniProt P50548 1-548)
T1 sequence: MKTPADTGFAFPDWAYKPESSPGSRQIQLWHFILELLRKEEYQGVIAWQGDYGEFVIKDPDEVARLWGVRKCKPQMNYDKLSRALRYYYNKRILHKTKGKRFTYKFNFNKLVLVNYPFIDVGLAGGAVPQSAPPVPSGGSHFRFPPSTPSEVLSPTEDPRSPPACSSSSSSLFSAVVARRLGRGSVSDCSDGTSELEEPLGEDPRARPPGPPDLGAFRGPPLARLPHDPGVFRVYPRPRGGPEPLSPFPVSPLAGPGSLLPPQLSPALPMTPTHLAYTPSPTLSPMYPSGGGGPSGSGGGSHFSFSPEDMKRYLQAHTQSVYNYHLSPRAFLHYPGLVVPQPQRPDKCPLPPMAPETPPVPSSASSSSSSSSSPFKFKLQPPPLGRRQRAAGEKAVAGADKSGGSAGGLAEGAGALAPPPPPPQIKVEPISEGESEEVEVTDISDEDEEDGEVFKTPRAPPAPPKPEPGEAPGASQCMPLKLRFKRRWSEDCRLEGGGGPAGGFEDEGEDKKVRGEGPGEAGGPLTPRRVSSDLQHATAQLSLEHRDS
How it was run: (§1)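 Yeast served to express human transcription factors as GST fusions, which were then captured on glutathione beads and labelled with DNA barcodes. Pooled with a tag-only sample, they were incubated with 200 nmole of a 16-mer random double-stranded DNA library for 30 min at room temperature in Tris/NaCl/DTT/glycerol buffer, washed, crosslinked with 0.1% formaldehyde, ligated by proximity, amplified by PCR and sequenced. Dividing each hexamer's read frequency for a factor by its frequency for the tag-only sample gives the binding signal.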

ETV3L = target: T2, ETV3L (Homo sapiens, UniProt Q6ZN32 1-361)
T2 sequence: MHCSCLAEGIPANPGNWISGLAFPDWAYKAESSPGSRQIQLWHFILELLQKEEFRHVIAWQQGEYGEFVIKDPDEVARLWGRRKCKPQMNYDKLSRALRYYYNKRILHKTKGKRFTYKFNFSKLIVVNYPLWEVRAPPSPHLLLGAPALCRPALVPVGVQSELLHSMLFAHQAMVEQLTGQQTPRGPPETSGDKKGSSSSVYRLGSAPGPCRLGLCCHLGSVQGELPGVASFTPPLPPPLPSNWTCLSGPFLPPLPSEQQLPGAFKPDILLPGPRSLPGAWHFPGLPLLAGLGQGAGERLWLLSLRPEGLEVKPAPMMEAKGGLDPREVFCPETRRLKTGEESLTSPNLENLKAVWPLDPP
How it was run: as §1

ETS2 = target: T3, ETS2 (Homo sapiens, UniProt P15036 1-469)
T3 sequence: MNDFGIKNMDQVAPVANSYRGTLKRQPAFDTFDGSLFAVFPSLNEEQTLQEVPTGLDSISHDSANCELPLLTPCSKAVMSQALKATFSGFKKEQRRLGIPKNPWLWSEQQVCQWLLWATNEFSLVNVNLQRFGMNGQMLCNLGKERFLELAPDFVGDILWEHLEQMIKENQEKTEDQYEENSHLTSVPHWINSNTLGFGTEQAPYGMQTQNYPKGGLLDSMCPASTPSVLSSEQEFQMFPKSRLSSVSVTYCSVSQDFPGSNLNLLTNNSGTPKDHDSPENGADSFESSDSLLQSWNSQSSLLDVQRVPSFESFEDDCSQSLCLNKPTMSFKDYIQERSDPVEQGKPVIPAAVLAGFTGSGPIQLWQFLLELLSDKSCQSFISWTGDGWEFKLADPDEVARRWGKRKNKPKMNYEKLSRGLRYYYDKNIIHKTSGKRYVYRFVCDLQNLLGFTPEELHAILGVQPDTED
How it was run: as §1

SPDEF = target: T4, SPDEF (Homo sapiens, UniProt O95238 1-335)
T4 sequence: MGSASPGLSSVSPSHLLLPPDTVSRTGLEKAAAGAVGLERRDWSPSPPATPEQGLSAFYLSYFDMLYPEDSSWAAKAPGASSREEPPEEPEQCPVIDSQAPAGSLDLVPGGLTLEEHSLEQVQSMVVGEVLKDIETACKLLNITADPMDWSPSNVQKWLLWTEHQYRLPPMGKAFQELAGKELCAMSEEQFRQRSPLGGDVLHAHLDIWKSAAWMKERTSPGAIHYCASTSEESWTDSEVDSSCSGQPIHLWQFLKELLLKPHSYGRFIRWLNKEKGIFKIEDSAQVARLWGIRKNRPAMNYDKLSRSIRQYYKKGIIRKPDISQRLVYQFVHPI
How it was run: as §1

ETV7 = target: T5, ETV7 (Homo sapiens, UniProt Q9Y603 1-341)
T5 sequence: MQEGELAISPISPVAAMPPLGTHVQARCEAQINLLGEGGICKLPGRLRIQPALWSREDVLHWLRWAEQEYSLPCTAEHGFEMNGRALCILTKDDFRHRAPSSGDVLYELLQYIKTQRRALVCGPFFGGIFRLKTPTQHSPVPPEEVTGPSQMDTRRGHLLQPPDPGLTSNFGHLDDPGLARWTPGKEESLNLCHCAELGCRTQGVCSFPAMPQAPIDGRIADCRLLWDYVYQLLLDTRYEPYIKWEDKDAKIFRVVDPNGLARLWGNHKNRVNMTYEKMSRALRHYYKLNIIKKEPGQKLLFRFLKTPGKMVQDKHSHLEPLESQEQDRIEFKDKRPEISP
How it was run: as §1

ELF5 = target: T6, ELF5 (Homo sapiens, UniProt Q9UKW6-2 1-255)
T6 sequence: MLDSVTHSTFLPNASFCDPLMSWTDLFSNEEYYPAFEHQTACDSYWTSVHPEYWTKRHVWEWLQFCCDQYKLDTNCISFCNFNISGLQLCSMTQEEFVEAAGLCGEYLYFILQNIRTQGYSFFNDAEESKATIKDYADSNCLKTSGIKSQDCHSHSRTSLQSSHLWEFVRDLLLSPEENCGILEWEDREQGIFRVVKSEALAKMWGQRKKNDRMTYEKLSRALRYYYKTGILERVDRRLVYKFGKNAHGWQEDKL
How it was run: as §1

ETV3 = target: T7, ETV3 (Homo sapiens, UniProt P41162-2 1-143)
T7 sequence: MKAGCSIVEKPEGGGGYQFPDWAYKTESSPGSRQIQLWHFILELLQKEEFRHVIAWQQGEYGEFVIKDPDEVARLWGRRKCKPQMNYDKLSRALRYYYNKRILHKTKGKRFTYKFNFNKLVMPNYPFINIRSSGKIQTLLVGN
How it was run: as §1

ETV6 = ETV6 (Homo sapiens, UniProt P41212 1-452)
How it was run: as §1

ETV6, sequence (P41212 whole entry): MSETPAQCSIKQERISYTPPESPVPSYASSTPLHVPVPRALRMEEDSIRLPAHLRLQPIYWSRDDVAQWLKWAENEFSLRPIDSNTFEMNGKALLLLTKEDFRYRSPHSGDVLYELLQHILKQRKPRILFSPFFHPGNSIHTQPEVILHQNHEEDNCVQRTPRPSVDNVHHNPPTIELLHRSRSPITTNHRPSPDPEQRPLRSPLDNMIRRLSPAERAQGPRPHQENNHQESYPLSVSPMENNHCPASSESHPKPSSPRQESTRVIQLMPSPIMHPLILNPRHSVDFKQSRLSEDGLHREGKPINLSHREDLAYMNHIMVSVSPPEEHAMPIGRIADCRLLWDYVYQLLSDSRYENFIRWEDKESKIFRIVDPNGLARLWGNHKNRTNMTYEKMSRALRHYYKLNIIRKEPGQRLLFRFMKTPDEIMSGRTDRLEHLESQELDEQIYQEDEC

| Sequence | binding signal (ERF) | binding signal (ETV3L) | binding signal (ETS2) | binding signal (SPDEF) | binding signal (ETV7) | binding signal (ELF5) | binding signal (ETV3) | binding signal (ETV6) |
| --- | --- | --- | --- | --- | --- | --- | --- | --- |
| CGTAAC | 1.09 fold enrichment (6-mer frequency, TF over GST control) | 1.08 fold enrichment (6-mer frequency, TF over GST control) | 1.15 fold enrichment (6-mer frequency, TF over GST control) | 1.17 fold enrichment (6-mer frequency, TF over GST control) | 1.07 fold enrichment (6-mer frequency, TF over GST control) | 1.12 fold enrichment (6-mer frequency, TF over GST control) | 1.16 fold enrichment (6-mer frequency, TF over GST control) | 1.06 fold enrichment (6-mer frequency, TF over GST control) |
| ACATCA | 1.13 fold enrichment (6-mer frequency, TF over GST control) | 1.08 fold enrichment (6-mer frequency, TF over GST control) | 1.11 fold enrichment (6-mer frequency, TF over GST control) | 1.07 fold enrichment (6-mer frequency, TF over GST control) | 1.1 fold enrichment (6-mer frequency, TF over GST control) | 1.07 fold enrichment (6-mer frequency, TF over GST control) | 1.14 fold enrichment (6-mer frequency, TF over GST control) | 1.16 fold enrichment (6-mer frequency, TF over GST control) |
| CATGGT | 1.24 fold enrichment (6-mer frequency, TF over GST control) | 1.27 fold enrichment (6-mer frequency, TF over GST control) | 1.25 fold enrichment (6-mer frequency, TF over GST control) | 1.13 fold enrichment (6-mer frequency, TF over GST control) | 1.16 fold enrichment (6-mer frequency, TF over GST control) | 1.16 fold enrichment (6-mer frequency, TF over GST control) | 1.25 fold enrichment (6-mer frequency, TF over GST control) | 1.2 fold enrichment (6-mer frequency, TF over GST control) |
| TACAAA | 1.1 fold enrichment (6-mer frequency, TF over GST control) | 1.03 fold enrichment (6-mer frequency, TF over GST control) | 1.17 fold enrichment (6-mer frequency, TF over GST control) | 1.14 fold enrichment (6-mer frequency, TF over GST control) | 1.11 fold enrichment (6-mer frequency, TF over GST control) | 1.13 fold enrichment (6-mer frequency, TF over GST control) | 1.08 fold enrichment (6-mer frequency, TF over GST control) | 1.16 fold enrichment (6-mer frequency, TF over GST control) |
| TACAAC | 1.1 fold enrichment (6-mer frequency, TF over GST control) | 1.11 fold enrichment (6-mer frequency, TF over GST control) | 1.12 fold enrichment (6-mer frequency, TF over GST control) | 1.17 fold enrichment (6-mer frequency, TF over GST control) | 1.09 fold enrichment (6-mer frequency, TF over GST control) | 1.09 fold enrichment (6-mer frequency, TF over GST control) | 1.15 fold enrichment (6-mer frequency, TF over GST control) | 1.11 fold enrichment (6-mer frequency, TF over GST control) |
| CCTCGG | 1.23 fold enrichment (6-mer frequency, TF over GST control) | 1.23 fold enrichment (6-mer frequency, TF over GST control) | 1.23 fold enrichment (6-mer frequency, TF over GST control) | 1.04 fold enrichment (6-mer frequency, TF over GST control) | 1.11 fold enrichment (6-mer frequency, TF over GST control) | 1.2 fold enrichment (6-mer frequency, TF over GST control) | 1.05 fold enrichment (6-mer frequency, TF over GST control) | 1.24 fold enrichment (6-mer frequency, TF over GST control) |
| TCTACG | 1.46 fold enrichment (6-mer frequency, TF over GST control) | 1.4 fold enrichment (6-mer frequency, TF over GST control) | 1.41 fold enrichment (6-mer frequency, TF over GST control) | 1.33 fold enrichment (6-mer frequency, TF over GST control) | 1.36 fold enrichment (6-mer frequency, TF over GST control) | 1.35 fold enrichment (6-mer frequency, TF over GST control) | 1.32 fold enrichment (6-mer frequency, TF over GST control) | 1.2 fold enrichment (6-mer frequency, TF over GST control) |
| ATCGCT | 1.06 fold enrichment (6-mer frequency, TF over GST control) | 1.05 fold enrichment (6-mer frequency, TF over GST control) | 1.1 fold enrichment (6-mer frequency, TF over GST control) | 1.04 fold enrichment (6-mer frequency, TF over GST control) | 1.03 fold enrichment (6-mer frequency, TF over GST control) | 1.05 fold enrichment (6-mer frequency, TF over GST control) | 1.05 fold enrichment (6-mer frequency, TF over GST control) | 1.04 fold enrichment (6-mer frequency, TF over GST control) |
| AACTTG | 1.18 fold enrichment (6-mer frequency, TF over GST control) | 1.17 fold enrichment (6-mer frequency, TF over GST control) | 1.18 fold enrichment (6-mer frequency, TF over GST control) | 1.14 fold enrichment (6-mer frequency, TF over GST control) | 1.08 fold enrichment (6-mer frequency, TF over GST control) | 1.06 fold enrichment (6-mer frequency, TF over GST control) | 1.28 fold enrichment (6-mer frequency, TF over GST control) | 1.09 fold enrichment (6-mer frequency, TF over GST control) |
